{"source": "PubChem BioAssay (EPA / NIEHS)", "note": "Calls of active or inactive are those of the source. How the source made its calls: active means hit-call score of the fitted dose curve at least 0.9, where 1 is the maximum; inactive means score below 0.9."}
{"biological_target": "Transcription factor E2F1 (Homo sapiens) (UniProt Q01094)", "sequence (Q01094 whole entry, looked up)": "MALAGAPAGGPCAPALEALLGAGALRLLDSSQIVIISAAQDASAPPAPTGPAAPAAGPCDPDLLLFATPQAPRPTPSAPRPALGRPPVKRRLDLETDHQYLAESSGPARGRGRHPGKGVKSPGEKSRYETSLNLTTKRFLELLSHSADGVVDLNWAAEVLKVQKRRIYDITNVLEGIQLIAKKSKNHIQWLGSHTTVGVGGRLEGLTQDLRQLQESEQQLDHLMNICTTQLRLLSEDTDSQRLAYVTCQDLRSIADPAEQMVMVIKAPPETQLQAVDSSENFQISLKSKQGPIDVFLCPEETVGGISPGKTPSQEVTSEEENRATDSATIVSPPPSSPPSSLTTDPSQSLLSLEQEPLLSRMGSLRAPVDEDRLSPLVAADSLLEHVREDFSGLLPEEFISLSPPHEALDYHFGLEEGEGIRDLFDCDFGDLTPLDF", "assay": "ATG_E2F_CIS: Attagene CIS-FACTORIAL HepG2 Assay for human E2F Transcription Factor 1 (AID 2282935)", "conditions": "HepG2 Attagene cis-reporter, E2F reporter RNA transcripts; actives raise or lower the signal", "in_short": "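Cis-element reporter mRNA induction in transiently transfected HepG2, 24 h exposure. Activity fitted in both directions relative to DMSO negative control.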"}
{"compound": "CCCCOC(=O)c1ccccc1C(=O)OCc1ccccc1", "outcome": "inactive"}
{"compound": "CCOc1cccc(C2(N3CCN(c4ccccc4)CC3)CCC(C)CC2)c1", "note": "(stereo not given)", "outcome": "inactive"}
{"compound": "Cc1cccc(N)c1N", "outcome": "inactive"}
{"compound": "CCCCCCCCCCCCCN1CC(C)OC(C)C1", "note": "(stereo not given)", "outcome": "inactive"}
{"compound": "O=Cc1ccco1", "outcome": "inactive"}
{"compound": "Nc1ccc([N+](=O)[O-])cc1", "outcome": "inactive"}
{"compound": "CC(C)(OOC(C)(C)c1ccccc1)c1ccccc1", "outcome": "inactive"}
{"compound": "O=C1CCCO1", "outcome": "inactive"}
{"compound": "O=C(N[C@H](c1ccccc1)[C@@H]1CN2CCC1CC2)c1c(Cl)ccc(C(F)(F)F)c1Cl", "outcome": "inactive"}
{"compound": "Cn1cc(-c2ccccc2)c(=O)c(-c2cccc(C(F)(F)F)c2)c1", "outcome": "inactive"}
{"compound": "C1=Cc2cccc3cccc1c23", "outcome": "inactive"}
{"compound": "Cc1ccc(N)cc1", "outcome": "inactive"}
{"compound": "Cc1ccc(N)c(N)c1", "outcome": "inactive"}
{"compound": "OCCCBr", "outcome": "inactive"}
{"compound": "Cc1cc(N=Nc2ccccc2C)ccc1N", "outcome": "inactive"}
